Results published in PubChem BioAssay (NCI).
About 83,000 compounds went through this panel and 20% of them were active in at least one assay; those are over-represented in the sample as a whole.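 Results are percent growth after 48 hours of single-concentration exposure. 100 means growth as in untreated cells, lower positive values show inhibition; negative values down to -100 show cell death.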 Unmarked numbers belong to inactive results. Active and inactive are the calls of the source. Rule for the calls: active = growth percent below 10; inactive = the rest.

Tests used:
Assay in all cases: NCI-60 one-dose screen, 48 h (100 = growth as untreated, 0 = no growth, -100 = all killed)
Settings in all cases: 10 µM unless noted
NCI-H23 lung = test system: NCI-H23 lung
NCI-H226 lung = test system: NCI-H226 lung
NCI-H322M lung = test system: NCI-H322M lung
HOP-62 NSCLC = test system: HOP-62 NSCLC
NCI-H460 lung = test system: NCI-H460 lung
HOP-92 NSCLC = test system: HOP-92 NSCLC
NCI-H522 lung = test system: NCI-H522 lung
A549/ATCC NSCLC = test system: A549/ATCC NSCLC
786-0 renal = test system: 786-0 renal
COLO 205 colon = test system: COLO 205 colon

Row | Structure (SMILES) | growth (NCI-H23 lung) | growth (NCI-H226 lung) | growth (NCI-H322M lung) | growth (HOP-62 NSCLC) | growth (NCI-H460 lung) | growth (HOP-92 NSCLC) | growth (NCI-H522 lung) | growth (A549/ATCC NSCLC) | growth (786-0 renal) | growth (COLO 205 colon)
1 | CCN1CCN(Cc2ccc(NC(=O)c3cccc(C#Cc4cccc5[nH]nc(N)c45)c3)cc2C(F)(F)F)CC1 | -42.9% (active) | 16.6% | -49.6% (active) | -76.4% (active) | -72.2% (active) | -62.7% (active) | -84.7% (active) | -91.2% (active) | -81.6% (active) | -76.2% (active)
2 | CCCCc1nc(Cl)c(C2CC(c3ccc(Cl)cc3)=NN2c2cc(Cl)cc(Cl)c2)[nH]1 (stereo not given) | 69.5% | 92.3% | 70.6% | 52.9% | 30.2% | 94% | 32% | 8.64% (active) | 41.3% | 96.1%
3 | Nc1ccc(C2=NN(C(=O)c3cc(-c4ccc(Cl)cc4)nc4ccccc34)C(c3ccccc3)C2)cc1 (stereo not given) | 43.6% | 53% | 45.7% | 35.4% | 18.8% | 50.9% | 24% | 40.7% | 21.7% | 30%
4 | COc1ccc(/C=C(/C(=O)N2CCCC2)c2cc(OC)c(OC)c(OC)c2)cc1 | 34% | 69.2% | 45.7% | 29.3% | 13.6% | 47.9% | 26.3% | 36.1% | 35.3% | 4.08% (active)
5 | C=C(C)[C@@H]1CC[C@]2(C(=O)OCCOCCOCC[P+](c3ccccc3)(c3ccccc3)c3ccccc3)CC[C@]3(C)[C@H](CC[C@@H]4[C@@]5(C)CC[C@H](OC(C)=O)C(C)(C)[C@@H]5CC[C@]43C)[C@@H]12 | -84.6% (active) | -85.3% (active) | -93.8% (active) | -84.9% (active) | -80.5% (active) | -87.3% (active) | -75.2% (active) | -88.3% (active) | -91.6% (active) | -75.7% (active)
6 | CC(=O)Nc1c(C(=O)Nc2ccccc2)sc2nc3c(cc12)C(OC(C)=O)CCC3 (stereo not given) | 98% | 92.9% | 99% | 97.1% | 108% | 86.9% | 74.4% | 94.2% | 71.7% | 110%
7 | COc1ccc(-c2nnc(N3CCN(C(=O)CN4CCN(c5ccc(OC)cc5)CC4)CC3)nc2-c2ccc(OC)cc2)cc1 | 21.4% | -81.4% (active) | 32.6% | 1.58% (active) | 29.3% | -62.9% (active) | -84.5% (active) | 59.1% | 26.3% | 19%
8 | C#Cc1ccccc1NC(=O)c1sc2nc3c(cc2c1N)CCCCCC3 | 53.5% | 83.4% | 82.7% | 76.8% | 33.4% | 67.6% | 72.1% | 51.4% | 17% | 47.4%
9 | O=C1C(=O)c2c(nc3ccc(Br)cn23)-c2ccccc21 | -38.7% (active) | -92.6% (active) | -96.6% (active) | -96.5% (active) | -63.2% (active) | -75.3% (active) | -72.6% (active) | -63.5% (active) | -96.9% (active) | -82.4% (active)
10 | CSc1nc(-c2cccs2)c2c(N)[nH]nc2n1 | 93.1% | 104% | 92.8% | 87.9% | 113% | 110% | 83.3% | 98.5% | 91.4% | 112%
11 | COc1cccc(NC(=O)Nc2ccc(Nc3ncnc4[nH]c(C)c(C)c34)cc2)c1 | 111% | 101% | 114% | 103% | 102% | 104% | 90.8% | 92.7% | 113% | 112%
12 | CCOC(=O)/C(=C/c1c(-c2ccccc2)[nH]c2ccccc12)C(=O)c1ccc(Cl)cc1 | 55% | 71.3% | 78.6% | 48% | 33.1% | 13.5% | 19.8% | 39.6% | 26.5% | 63.2%
13 | C#Cc1cccc(Nc2ncnc3ccc(NC(=O)c4ccccc4)cc23)c1 | 86.9% | 85.9% | 21.7% | 102% | 76.8% | 65% | 53.5% | 70.9% | 76.7% | 99.7%
14 | CCOC(=O)c1ccc(Nc2ncnc3ccc(NC(=O)c4ccccc4)cc23)cc1 | 83.7% | 78.2% | 95.6% | 98.8% | 95.5% | 86.4% | 73.3% | 91.5% | 86.8% | 104%
15 | CC(=O)OCC1OC(OC2C(COC(C)=O)OC(OCCC[S-])C(OC(C)=O)C2OC(C)=O)C(OC(C)=O)C(OC(C)=O)C1OC(C)=O.[Au+].c1ccc(CN2[CH-]N(Cc3ccccc3)C(c3ccccc3)=C2c2ccccc2)cc1 (stereo not given) | 12.1% | 25.3% | 52% | 31.8% | 15% | -11.4% (active) | -30.8% (active) | 23.2% | 9.05% (active) | -37.4% (active)
16 | N#CC1C(c2ccc(Cl)cc2)=Nc2c(c(-c3ccccc3)nn2-c2ccccc2)C12C(=O)Nc1ccc(Cl)cc12 (stereo not given) | 50.7% | 61.5% | 79.2% | 57.9% | 22.3% | -8.89% (active) | 55.9% | 27.2% | 42.9% | 51%
17 | O=C(CN1N=C(c2ccc(F)cc2)CCC1=O)Nc1nc2ccccc2s1 | -26.2% (active) | 41.7% | 95.1% | -23.7% (active) | 51.3% | -77.1% (active) | -73.5% (active) | -48.8% (active) | -90.2% (active) | 87.2%
18 | O=C(Nc1ccccc1)NS(=O)(=O)c1c[nH]c(=S)[nH]c1=O | 92.3% | 105% | 104% | 72.4% | 106% | 115% | 60.7% | 80.7% | 95.7% | 96.5%
19 | COc1cc(-c2csc(NC(=O)Nc3ccc(Cl)cc3)n2)cc(OC)c1OC | 11.3% | 32.6% | 64.8% | 38.5% | 24.9% | 7.26% (active) | 3.25% (active) | 17.8% | 47.5% | 13.2%
20 | NC(=O)CN1C(=O)c2ccccc2C1=O | 98.8% | 101% | 99.1% | 101% | 106% | 96.7% | 88.3% | 103% | 102% | 110%
21 | Cc1nccc2c3ccc(OCc4cn(-c5ccccc5)nn4)cc3n(CCCc3ccccc3)c12 | 80.8% | 85.7% | 75.6% | 78.2% | 59.2% | 57.3% | 57.5% | 52.2% | 80% | 50.7%
22 | Cc1[nH]c(N=Nc2ccccc2)nc1N=Nc1ccccc1 | 36.3% | 12.7% | 39% | 36.5% | 16.2% | 40.3% | -17.5% (active) | 27% | 6.21% (active) | 17.2%
23 | COc1ccc(C2N(c3cc(OC)c(OC)c(OC)c3)C(=O)C2(F)F)cc1F (stereo not given) | 37.9% | 75.5% | 91.2% | 38.4% | 27.2% | 60.8% | 17.5% | 48.6% | 75.3% | 16.3%
24 | Cc1c(C(=O)Nc2nc3ccccc3[nH]2)cnn1-c1ccccn1 | 101% | 104% | 111% | 107% | 103% | 135% | 76.2% | 86.3% | 107% | 126%
25 | O=c1[nH]nc(-c2ccccc2)c2sc(NC(=S)Nc3ccc(Cl)cc3)nc12 | 86% | 89.3% | 100% | 79.4% | 97.6% | 97.2% | 68.6% | 90.7% | 92.5% | 101%
26 | Cc1cccc(C)c1NCc1nnc(-c2ccc(O)cc2)o1 | 91.1% | 95.5% | 98.9% | 111% | 96.9% | 88.3% | 97.1% | 104% | 102% | 97.3%
